Laboratory results as given in PubChem BioAssay (Tox21).
Active and inactive are the calls of the source. Unless noted, calls follow the shape of the dose curve; as a rule, active = well fitted curve in the direction sought with a large enough effect in the repeat runs; inconclusive = weak or mixed curves; inactive = no such curve, though single readings can be large; an effect the other way counts as inactive or inconclusive.

How the values were obtained:
[1] = qHTS assay for small molecules that induce genotoxicity in human embryonic kidney cells expressing luciferase-tagged ATAD5 (AID 651632); also: nearly all actives have a fitted effect of over 15% in size
In short: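 Genotoxicity read-out via ATAD5-luciferase: HEK293T cells, 16 hr compound incubation at 37C, Amplite detection.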

[2] = qHTS assay for small molecule agonists of the p53 signaling pathway - cell viability (AID 651633; calls by dose curve; also: potency is read from the fitted curve at half-maximal effect; nearly all actives have a fitted effect of over 30% in size)
In short: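 Viability counter-read: CellTiter-Glo luminescence (30 min, room temperature) in the same p53RE-bla plates. These plates had been exposed to compounds for 16 h at 37 C.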

[3] = qHTS assay for small molecules that induce genotoxicity in human embryonic kidney cells expressing luciferase-tagged ATAD5 - cell viability (AID 651634; calls by dose curve; also: nearly all actives have a fitted effect of over 25% in size; also: potency is read from the fitted curve at half-maximal effect)
In short: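 Live-cell protease activity (CellTiter-Fluor, fluorescence) indicates viability. HEK293T cells with luciferase-tagged ATAD5; 15.5 hr compound treatment at 37C.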

[4] = qHTS assay for small molecule disruptors of the mitochondrial membrane potential - cell viability (AID 720634; calls by dose curve;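 also: human HepG2 liver cancer cells; series mostly up to about 83 µM; nearly all actives have a fitted effect of over 20% in size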)
In short: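 Human hepatoma HepG2 cells were treated for 1 hr with test chemicals, then given m-MPI dye and CellTiter-Glo. Cell viability reflects luminescence proportional to cellular ATP.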

[5] = qHTS assay to test for compound auto fluorescence at 590 nm (red) in HepG2 cells (AID 720674)
In short: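 Red autofluorescence (Ex/Em 540/590 nm, Rose Bengal sodium equivalents) was measured in HepG2 cells, 2,000 per well in MEM plus 10% FBS, plated overnight at 37 C. Readings were taken 1 hr after adding 23 nL compound or DMSO, at 37 C and 5% CO2.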

[6] = qHTS assay to test for compound auto fluorescence at 535 nm (green) in HepG2 cells (AID 720675)
[7] = qHTS assay to test for compound auto fluorescence at 460 nm (blue) in HEK293 cells (AID 720678)
In short: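 HEK293, 2,000 cells/well, 10% dialyzed FBS; attach 4-5 hr 37C; pin compound or DMSO; o/n 37C/5% CO2; fluorescence 405/460 nm; triamterene-equivalent units.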

[8] = qHTS assay to test for compound auto fluorescence at 590 nm (red) in HEK293 cells (AID 720679)
In short: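 Intensity at 540nm excitation and 590nm emission is reported as Rose Bengal sodium-equivalent autofluorescence. Measurements followed overnight exposure (37C, 5% CO2) of HEK293 cells, 2,000 per well, to 23 nL compound.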

[9] = qHTS assay to test for compound auto fluorescence at 535 nm (green) in HEK293 cells (AID 720680)
[10] = qHTS assay to test for compound auto fluorescence at 535 nm (green) in HEK293 cell free culture (AID 720682)
In short: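 Green-label autofluorescence (485 nm excitation, 535 nm emission) measured on compound added to cell-free culture medium (DMEM, 10% FBS). Output is expressed relative to fluorescein.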

[11] = qHTS assay to test for compound auto fluorescence at 590 nm (red) in HEK293 cell free culture (AID 720683)
In short: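 Red-channel autofluorescence of compounds in culture medium (DMEM, 10% FBS), no cells, measured at 540/590 nm. Rose Bengal sodium is the reference fluorophore for equivalence.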

[12] = qHTS assay to test for compound auto fluorescence at 590 nm (red) in HepG2 cell free culture (AID 720684)
In short: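 Plate contents were MEM with 10% FBS plus test compound or DMSO, no cells. Fluorescence was recorded with 540 nm excitation and 590 nm emission.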

[13] = qHTS assay to test for compound auto fluorescence at 460 nm (blue) in HepG2 cell free culture (AID 720685)
In short: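 Compound (23 nL) or DMSO pinned into cell-free MEM with 10% FBS; blue fluorescence read at 405/460 nm excitation/emission, expressed as auto-fluorescence equivalency to triamterene.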

[14] = qHTS assay to test for compound auto fluorescence at 535 nm (green) in HepG2 cell free culture (AID 720686)
[15] = qHTS assay to test for compound auto fluorescence at 460 nm (blue) in HepG2 cells (AID 720687)
In short: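 Blue-channel autofluorescence (Ex/Em 405/460 nm, triamterene-equivalent) was measured after 1 hr compound exposure at 37 C, 5% CO2. Cells were HepG2, plated overnight at 37 C in MEM plus 10% FBS.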

[16] = target: Glucocorticoid receptor (Homo sapiens) (UniProt P04150); test: qHTS assay to identify small molecule antagonists of the glucocorticoid receptor (GR) signaling pathway (AID 720692; active = well fitted inhibition curve with a large enough effect in the signal ratio in the repeat runs, not every such curve was filed as active; inconclusive = weak or mixed curves, or effect the other way; inactive = no such curve, though single readings can be large or run the other way; the % refers to the signal ratio; also: potency is read from the fitted curve at half-maximal effect)
In short: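 Fluorescence from cleaved LiveBLAzer B/G FRET substrate reports GRE-driven beta-lactamase in HeLa cells; compounds are tested against 5 nM dexamethasone (final) over 18 h at 37 C, substrate incubation 2 h at room temperature.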

[17] = qHTS assay to identify small molecule antagonists of the glucocorticoid receptor (GR) signaling pathway - cell viability counter screen (AID 720693); also: potency is read from the fitted curve at half-maximal effect; nearly all actives have a fitted effect of over 55% in size
[18] = qHTS assay for identifying genotoxic compounds that show differential cytotoxicity against isogenic chicken DT40 cell lines with known DNA damage response pathways - wild type cell line (AID 743012); also: potency is read from the fitted curve at half-maximal effect; nearly all actives have a fitted effect of over 60% in size
In short: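 Quantitative HTS on parental DT40 cells: 40 h compound treatment at 37 C/5% CO2, with viability then determined by CellTiter-Glo luminescence. Values serve as the DNA repair-proficient reference for differential cytotoxicity.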

[19] = qHTS assay for identifying genotoxic compounds that show differential cytotoxicity against isogenic chicken DT40 cell lines with known DNA damage response pathways - Rev3 mutant cell line (AID 743014); also: potency is read from the fitted curve at half-maximal effect; nearly all actives have a fitted effect of over 55% in size
[20] = qHTS assay for identifying genotoxic compounds that show differential cytotoxicity against isogenic chicken DT40 cell lines with known DNA damage response pathways - Rad54/Ku70 mutant cell line (AID 743015); also: potency is read from the fitted curve at half-maximal effect; nearly all actives have a fitted effect of over 60% in size
[21] = target: Androgen receptor (Homo sapiens) (UniProt P10275); test: qHTS assay to identify small molecule antagonists of the androgen receptor (AR) signaling pathway (AID 743035; active = well fitted inhibition curve with a large enough effect in the signal ratio in the repeat runs, not every such curve was filed as active; inconclusive = weak or mixed curves, or effect the other way; inactive = no such curve, though single readings can be large or run the other way; the % refers to the signal ratio; also: potency is read from the fitted curve at half-maximal effect)
In short: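 Cell line: GeneBLAzer AR-UAS-bla GripTite (HEK293). Stimulus: R1881 added after compound. Exposure: 16 h, 37C, 5% CO2. Readout: LiveBLAzer B/G FRET fluorescence after 2 h at room temperature.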

[22] = target: Androgen receptor (Homo sapiens) (UniProt P10275); test: qHTS assay to identify small molecule agonists of the androgen receptor (AR) signaling pathway (AID 743036; active = well fitted activation curve with a large enough effect in the signal ratio in the repeat runs, with a control signal flat, not every such curve was filed as active; inconclusive = weak or mixed curves, or effect the other way; inactive = no such curve, though single readings can be large or run the other way; the % refers to the signal ratio)
In short: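 AR-UAS-bla HEK293 cells, plated 4 h before dosing, were treated with compound for 16 h at 37C. beta-Lactamase reporter read after 2 h with LiveBLAzer B/G FRET substrate at room temperature.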

[23] = target: Androgen receptor (Homo sapiens) (UniProt P10275); test: qHTS assay to identify small molecule agonists of the androgen receptor (AR) signaling pathway using the MDA cell line (AID 743040; also: nearly all actives have a fitted effect of over 20% in size)
In short: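 After a 5 h incubation at 37C and 0% CO2, MDA-kb2 reporter cells were dosed with compounds in DMSO and kept 16 h under the same conditions. Luciferase activity was then read as luminescence with ONE-Glo.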

[24] = qHTS assay to identify small molecule antagonists of the thyroid receptor (TR) signaling pathway - cell viability counter screen (AID 743064); also: nearly all actives have a fitted effect of over 50% in size; also: potency is read from the fitted curve at half-maximal effect
In short: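 GH3.TRE-Luc rat pituitary cells dosed after 4 hr plating, co-stimulated with T3 at 1 nM final, incubated 23.5 h at 37 C. Viability measured in the same wells by CellTiter-Fluor fluorescence after 30 min further at 37 C.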

[25] = qHTS assay to identify small molecule antagonists of the thyroid receptor (TR) signaling pathway (AID 743065); also: potency is read from the fitted curve at half-maximal effect; nearly all actives have a fitted effect of over 55% in size
In short: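 Antagonism measured as loss of luciferase signal in GH3 cells stably carrying a TRE-luciferase reporter, co-treated with compound and T3 (1 nM final) for 23.5 h at 37 C. Viability was read in the same well by CellTiter-Fluor.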

[26] = qHTS assay to identify small molecule antagonists of the estrogen receptor alpha (ER-alpha) signaling pathway - cell viability counter screen (AID 743074; calls by dose curve;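 also: HEK293 cells carrying ER-alpha-UAS-bla reporter stimulated with 17beta-estradiol; nearly all actives have a fitted effect of over 45% in size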; also: potency is read from the fitted curve at half-maximal effect)
[27] = target: Estrogen receptor (Homo sapiens) (UniProt P03372); test: qHTS assay to identify small molecule agonists of the estrogen receptor alpha (ER-alpha) signaling pathway (AID 743075; calls by dose curve;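 also: HEK293 GripTite cells with ER-alpha and UAS-driven beta-lactamase reporter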; also: potency is read from the fitted curve at half-maximal effect)
[28] = qHTS assay to identify small molecule antagonists of the estrogen receptor alpha (ER-alpha) signaling pathway using the BG1 cell line - cell viability counter screen (AID 743081);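 also: compound given together with 17beta-estradiol as the ER stimulus; series mostly up to about 70 µM; nearly all actives have a fitted effect of over 45% in size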
[29] = qHTS assay to identify small molecule that activate the aryl hydrocarbon receptor (AhR) signaling pathway - cell viability counter screen (AID 743086); also: nearly all actives have a fitted effect of over 45% in size; also: potency is read from the fitted curve at half-maximal effect
In short: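 Cytotoxicity counter screen: CellTiter-Fluor signal (30 min, 37 C) in 4000 HepG2 cells/well carrying the DRE-luciferase reporter, following 24 h compound exposure at 37 C.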

[30] = target: Peroxisome proliferator-activated receptor gamma (Homo sapiens) (UniProt P37231); test: qHTS assay to identify small molecule agonists of the peroxisome proliferator-activated receptor gamma (PPARg) signaling pathway (AID 743094; active = well fitted activation curve with a large enough effect in the signal ratio in the repeat runs, not every such curve was filed as active; inconclusive = weak or mixed curves, or effect the other way; inactive = no such curve, though single readings can be large or run the other way; the % refers to the signal ratio)
In short: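 Stably transfected HEK293H cells (GeneBLAzer PPARg UAS-bla) were incubated with test substances for 17 h at 37C after a 5 h pre-incubation; beta-lactamase activity was then detected by FRET substrate fluorescence.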

[31] = target: Acetylcholinesterase (Homo sapiens) (UniProt P22303); test: Acetylcholinesterase (AChE) small molecule antagonists: fluorescence cell-based qHTS assay (AID 1347398; calls by dose curve; also: potency is read from the fitted curve at half-maximal effect; nearly all actives have a fitted effect of over 50% in size); conditions: Potency: AChE activity; outcome: AChE activity
In short: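 Fluorimetric cell-based assay: intact SH-SY5Y cells, 30 min compound preincubation at 37 C, acetylthiocholine substrate with thiol probe Thiolite Green, 40 min RT development, fluorescence 490/520 nm.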

[32] = target: Acetylcholinesterase (Homo sapiens) (UniProt P22303); test: Acetylcholinesterase (AChE) small molecule antagonists: enzyme-based qHTS assay with human liver microsomes (AID 1347399; calls by dose curve; also: nearly all actives have a fitted effect of over 60% in size); conditions: Potency: qHTS inhibition; outcome: qHTS inhibition
In short: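 Recombinant human AChE (50 mU/mL in the enzyme mix) and human liver microsomes (0.25 mg/mL final) were preincubated with compound and NADPH (0.25 mg/mL final) for 30 min at 37 C. Acetylthiocholine/DTNB was then added; thiocholine was read colorimetrically after 10 min at room temperature.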

[33] = target: Glucocorticoid receptor (Homo sapiens) (UniProt P04150); test: qHTS assay to identify small molecule agonists of the glucocorticoid receptor (GR) signaling pathway (AID 720691; active = well fitted activation curve with a large enough effect in the signal ratio in the repeat runs, not every such curve was filed as active; inconclusive = weak or mixed curves, or effect the other way; inactive = no such curve, though single readings can be large or run the other way; the % refers to the signal ratio)
In short: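 Beta-lactamase reporter activity, read as fluorescence intensity, was measured in GR-bla HeLa cells exposed to compounds for 18 h at 37 C and then loaded with LiveBLAzer B/G FRET substrate for 2 h at room temperature.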

[34] = qHTS assay to identify small molecule antagonists of the androgen receptor (AR) signaling pathway using the MDA cell line - cell viability counter screen (AID 743041; also: nearly all actives have a fitted effect of over 45% in size)
In short: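 R1881-driven MDA-kb2 AR-luc cells, 3,000/well, were dosed with library compounds for 16 h; cell health came from CellTiter-Fluor fluorescence in the reporter wells.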

[35] = test system: thyroid hormone receptor (rat, GH3 cells); test: qHTS assay to identify small molecule agonists of the thyroid receptor (TR) signaling pathway (AID 743066; calls by dose curve)
[36] = target: Estrogen receptor (Homo sapiens) (UniProt P03372); test: qHTS assay to identify small molecule agonists of the estrogen receptor alpha (ER-alpha) signaling pathway using the BG1 cell line (AID 743079); also: potency is read from the fitted curve at half-maximal effect; nearly all actives have a fitted effect of over 20% in size
[37] = target: Aromatase (Homo sapiens) (UniProt P11511); test: qHTS assay to identify aromatase inhibitors (AID 743083); also: series mostly up to about 70 µM; nearly all actives have a fitted effect of over 55% in size
[38] = qHTS assay to identify aromatase inhibitors - cell viability counter screen (AID 743084)

Measured: Potency

Glucocorticoid receptor (Homo sapiens), sequence (P04150 whole entry, looked up): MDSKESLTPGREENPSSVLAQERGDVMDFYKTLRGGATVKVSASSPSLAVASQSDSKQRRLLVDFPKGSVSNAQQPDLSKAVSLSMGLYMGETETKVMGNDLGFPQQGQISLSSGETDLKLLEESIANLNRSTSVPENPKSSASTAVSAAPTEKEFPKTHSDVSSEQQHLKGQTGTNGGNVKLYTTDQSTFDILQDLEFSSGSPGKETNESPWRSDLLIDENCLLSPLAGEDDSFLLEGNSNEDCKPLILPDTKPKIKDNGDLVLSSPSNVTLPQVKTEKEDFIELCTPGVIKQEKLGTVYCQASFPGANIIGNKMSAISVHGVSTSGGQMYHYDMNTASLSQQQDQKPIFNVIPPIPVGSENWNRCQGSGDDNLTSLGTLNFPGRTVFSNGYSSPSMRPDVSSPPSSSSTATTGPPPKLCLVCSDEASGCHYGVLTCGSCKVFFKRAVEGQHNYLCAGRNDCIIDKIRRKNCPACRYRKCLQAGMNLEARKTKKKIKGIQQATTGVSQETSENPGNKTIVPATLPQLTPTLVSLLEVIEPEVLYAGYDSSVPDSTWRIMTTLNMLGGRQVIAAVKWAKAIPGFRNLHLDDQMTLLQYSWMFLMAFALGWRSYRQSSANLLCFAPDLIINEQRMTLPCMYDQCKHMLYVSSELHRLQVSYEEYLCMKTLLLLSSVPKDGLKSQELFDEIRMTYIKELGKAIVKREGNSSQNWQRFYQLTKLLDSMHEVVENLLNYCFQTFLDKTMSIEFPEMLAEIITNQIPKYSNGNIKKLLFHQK
Androgen receptor (Homo sapiens), sequence (P10275 whole entry, looked up): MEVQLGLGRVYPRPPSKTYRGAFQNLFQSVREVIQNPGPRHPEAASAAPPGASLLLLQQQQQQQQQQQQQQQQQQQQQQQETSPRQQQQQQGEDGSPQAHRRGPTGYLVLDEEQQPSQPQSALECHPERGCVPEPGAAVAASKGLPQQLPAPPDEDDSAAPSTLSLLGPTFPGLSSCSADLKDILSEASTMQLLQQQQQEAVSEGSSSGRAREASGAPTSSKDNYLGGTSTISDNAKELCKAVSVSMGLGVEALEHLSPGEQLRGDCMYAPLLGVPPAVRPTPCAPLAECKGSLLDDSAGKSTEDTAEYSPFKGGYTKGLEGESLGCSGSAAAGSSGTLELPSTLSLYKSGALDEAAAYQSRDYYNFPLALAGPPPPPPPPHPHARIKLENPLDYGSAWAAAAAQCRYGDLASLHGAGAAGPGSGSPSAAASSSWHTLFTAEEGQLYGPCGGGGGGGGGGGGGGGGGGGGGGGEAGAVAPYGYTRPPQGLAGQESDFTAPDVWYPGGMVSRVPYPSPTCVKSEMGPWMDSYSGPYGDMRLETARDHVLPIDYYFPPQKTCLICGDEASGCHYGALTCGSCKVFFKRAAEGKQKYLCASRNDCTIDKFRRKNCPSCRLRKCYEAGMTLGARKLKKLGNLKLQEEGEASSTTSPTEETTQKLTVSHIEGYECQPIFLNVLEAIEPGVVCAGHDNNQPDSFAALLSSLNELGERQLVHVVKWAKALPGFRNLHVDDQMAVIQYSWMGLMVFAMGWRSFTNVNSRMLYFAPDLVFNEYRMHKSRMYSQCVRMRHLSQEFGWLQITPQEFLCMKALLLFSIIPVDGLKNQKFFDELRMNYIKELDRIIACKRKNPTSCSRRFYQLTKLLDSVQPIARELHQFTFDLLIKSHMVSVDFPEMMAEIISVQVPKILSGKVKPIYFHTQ
Estrogen receptor (Homo sapiens), sequence (P03372 whole entry, looked up): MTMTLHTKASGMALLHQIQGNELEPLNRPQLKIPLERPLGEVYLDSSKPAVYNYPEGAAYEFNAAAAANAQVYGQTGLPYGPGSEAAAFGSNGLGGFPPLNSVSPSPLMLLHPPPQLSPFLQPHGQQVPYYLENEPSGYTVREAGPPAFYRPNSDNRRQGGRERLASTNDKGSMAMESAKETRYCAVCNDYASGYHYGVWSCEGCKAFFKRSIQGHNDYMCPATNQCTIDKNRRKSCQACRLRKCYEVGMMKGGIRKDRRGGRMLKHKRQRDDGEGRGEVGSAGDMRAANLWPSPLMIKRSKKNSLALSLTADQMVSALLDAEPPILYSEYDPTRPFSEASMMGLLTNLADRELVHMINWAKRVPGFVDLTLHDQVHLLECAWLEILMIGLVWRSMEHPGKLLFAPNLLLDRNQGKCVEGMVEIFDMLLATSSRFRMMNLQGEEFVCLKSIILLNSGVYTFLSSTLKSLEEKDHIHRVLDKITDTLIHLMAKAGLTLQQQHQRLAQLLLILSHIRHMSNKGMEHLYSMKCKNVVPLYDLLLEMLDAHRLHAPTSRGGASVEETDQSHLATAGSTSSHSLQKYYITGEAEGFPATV
Peroxisome proliferator-activated receptor gamma (Homo sapiens), sequence (P37231 whole entry, looked up): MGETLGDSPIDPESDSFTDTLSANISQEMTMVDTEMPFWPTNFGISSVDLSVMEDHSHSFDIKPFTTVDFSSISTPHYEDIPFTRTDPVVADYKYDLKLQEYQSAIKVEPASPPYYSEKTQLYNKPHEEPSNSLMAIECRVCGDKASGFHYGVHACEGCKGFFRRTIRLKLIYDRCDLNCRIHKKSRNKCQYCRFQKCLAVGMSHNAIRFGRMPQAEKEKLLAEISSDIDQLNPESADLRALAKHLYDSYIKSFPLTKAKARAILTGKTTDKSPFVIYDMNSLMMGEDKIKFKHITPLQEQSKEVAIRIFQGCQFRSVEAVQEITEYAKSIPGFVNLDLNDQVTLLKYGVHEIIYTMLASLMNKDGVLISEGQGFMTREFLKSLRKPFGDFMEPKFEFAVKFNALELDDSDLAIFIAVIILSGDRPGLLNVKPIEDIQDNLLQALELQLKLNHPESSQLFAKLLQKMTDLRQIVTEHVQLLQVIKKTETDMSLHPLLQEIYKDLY
Aromatase (Homo sapiens), sequence (P11511 whole entry, looked up): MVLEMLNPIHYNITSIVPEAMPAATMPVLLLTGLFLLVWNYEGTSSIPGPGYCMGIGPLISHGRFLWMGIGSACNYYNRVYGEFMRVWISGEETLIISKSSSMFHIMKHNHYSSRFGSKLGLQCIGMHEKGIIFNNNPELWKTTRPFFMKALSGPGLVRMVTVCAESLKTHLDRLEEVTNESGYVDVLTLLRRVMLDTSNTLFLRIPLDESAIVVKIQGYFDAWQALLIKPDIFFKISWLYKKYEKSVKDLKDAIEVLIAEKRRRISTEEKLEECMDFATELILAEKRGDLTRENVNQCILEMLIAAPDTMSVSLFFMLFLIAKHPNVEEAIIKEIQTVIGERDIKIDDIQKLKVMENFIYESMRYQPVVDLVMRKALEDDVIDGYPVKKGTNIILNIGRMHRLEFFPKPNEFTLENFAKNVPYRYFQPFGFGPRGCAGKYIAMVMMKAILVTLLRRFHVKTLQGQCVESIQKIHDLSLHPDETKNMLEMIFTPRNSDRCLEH
Acetylcholinesterase (Homo sapiens), sequence (P22303 whole entry, looked up): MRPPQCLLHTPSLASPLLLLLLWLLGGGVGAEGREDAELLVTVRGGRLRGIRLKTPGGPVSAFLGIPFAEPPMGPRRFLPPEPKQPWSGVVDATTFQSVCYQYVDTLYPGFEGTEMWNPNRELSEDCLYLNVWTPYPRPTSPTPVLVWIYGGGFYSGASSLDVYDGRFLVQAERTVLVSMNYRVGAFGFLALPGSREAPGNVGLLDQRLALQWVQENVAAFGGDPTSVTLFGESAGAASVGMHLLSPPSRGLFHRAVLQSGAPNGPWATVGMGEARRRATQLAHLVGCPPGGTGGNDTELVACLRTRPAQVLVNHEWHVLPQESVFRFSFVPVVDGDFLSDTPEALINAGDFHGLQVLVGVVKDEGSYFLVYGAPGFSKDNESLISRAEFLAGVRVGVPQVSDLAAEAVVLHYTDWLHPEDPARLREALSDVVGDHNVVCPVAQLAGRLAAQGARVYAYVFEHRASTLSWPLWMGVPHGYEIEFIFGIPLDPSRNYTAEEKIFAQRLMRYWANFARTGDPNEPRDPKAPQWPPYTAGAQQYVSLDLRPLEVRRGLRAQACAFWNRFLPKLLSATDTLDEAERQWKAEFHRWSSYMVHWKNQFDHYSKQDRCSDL

CN1C2CCC1CC(OC(c1ccccc1)c1ccc(Cl)cc1)C2 (configuration not stated)
active: [2] 29.8 µM | [3] 26.6 µM | [16] 21.3 µM | [17] 23.9 µM | [18] 2.11 µM | [19] 2.98 µM | [20] 4.22 µM | [21] 21.3 µM | [24] 4.73 µM | [25] 5.96 µM | [26] 23.9 µM | [29] 23.7 µM
not listed: [31] | [32] | [33] | [34] | [35] | [36] | [37] | [38]
inactive: all other assays above

Cc1cc(O)ccc1O
active: [31] 71.8 µM
inactive: [32]

C[C@]12CC[C@H]3[C@@H](CCC4=CC(=O)CC[C@@]43C)[C@@H]1CC[C@@H]2OC(=O)CCc1ccccc1
active: [16] 6.16 µM | [18] 5.45 µM | [19] 8.63 µM | [20] 8.63 µM | [27] 3.89 µM [inconclusive] | [36] 0.0306 µM
not listed: [2] | [4] | [17] | [21] | [22] | [23] | [25] | [31] | [32]
inactive: all other assays above

CC[C@@]1([C@@H]2O[C@@H]([C@H]3O[C@@](O)(CO)[C@H](C)C[C@@H]3C)C[C@@H]2C)CC[C@H]([C@]2(C)CC[C@]3(C[C@H](O)[C@@H](C)[C@@H]([C@@H](C)[C@@H](OC)[C@H](C)C(=O)O)O3)O2)O1 (stereo in doubt)
inactive: [37]
